Compound activity from PubChem BioAssay.
TIM10 inh: growth inhibitors of TIM10 yeast strain; inhibition, % at 10 µM; S. cerevisiae TIM10 strain growth, BacTiter-Glo luminescence, 24 h; hit rate 1.4% among 330,000;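 active = inhibition of 40% or more at the single tested concentration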;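 note: wild-type TIM10 isogenic control strain grown at permissive 25 °C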
tim23-1 inh: growth inhibitors of tim23-1 mutant yeast; S. cerevisiae tim23-1 growth, BacTiter-Glo luminescence, 24 h; inhibition, % at 20 µM; hit rate 1.3% among 330,000; AID 463212;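 active = growth inhibition of the mutant yeast at or above 50%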;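 note: temperature-sensitive mutant grown at 25 °C; plate controls were DMSO-treated mutant yeast for no effect and medium wells lacking yeast for full effect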
PfHsp90 yeast 2: growth inhibition of yeast expressing Plasmodium Hsp90; hit rate 0.32% among 310,000; inhibition, % at 9.4 µM; S. cerevisiae expressing PfHsp90, BacTiter-Glo ATP, 48 h; yeast lacking PDR1 and PDR3 efflux regulators;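 active = every replicate shows inhibition above about 80%, whatever the replicate mean, limit read from the data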;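 note: 0% = DMSO neutral controls and 100% = 20 µM radicicol positive controls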
NALP3 yeast inh: blocks the NALP3 inflammasome reconstituted in yeast; Yeast reconstituted NLRP3/ASC/caspase-1, beta-gal luminescence, 24 h; AID 2825; hit rate 0.39% among 330,000; inhibition, % at 10 µM;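 active = inhibition of 50% or more; inactive = inhibition below 50%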;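 note: plate controls were induced DMSO wells for no effect and uninduced yeast grown without galactose for full effect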
tim10-1 inh: tim10-1 yeast growth inhibition; S. cerevisiae tim10-1 ts strain growth, BacTiter-Glo, 24 h; AID 463190; inhibition, % at 20 µM; hit rate 2.2% among 330,000;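 active = inhibition of at least 40%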;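 note: mutant grown at 25 °C; 0% = DMSO wells with yeast and 100% = wells holding no yeast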
SKKanGAS inh: blocks kanamycin growth of S. pyogenes SKKanGAS strain; BacTiter-Glo, 6 h; hit rate 1.3% among 300,000; inhibition, % at 7.5 µM;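 active = mean replicate score, as percent of positive control median, at least 50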;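 note: strain carries kanamycin resistance gene driven by streptokinase promoter and grows in 40 µg/ml kanamycin; loss of luminescence reflects streptokinase promoter inhibition or plain growth inhibition; 0% = median of DMSO wells and 100% = positive control at its reference dose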
* marks the source's active call; other numbers are inactive results; ? = inconclusive; . = no result shown. Most compounds without a hit are left out; they make up all but 4.5% or so of the library.

SMILES	TIM10 inh	tim23-1 inh	PfHsp90 yeast 2	NALP3 yeast inh	tim10-1 inh	SKKanGAS inh
CCN(CC)CCn1c2ccccc2c2nc3ccccc3nc21	6.2	15.6	-2.8	42.7	8.5	4.9
C/C(=N\OC(=O)NC(C)C)c1sc(-c2ccccc2)nc1C	20.0	29.2	-5.1	36.6	31.1	-4.2
CCCCc1nc2cc(C(=O)N3CCCC(OCCC)C3)ccc2o1 (stereo not given)	-1.2	22.3	8.5	14.8	34.4	-3.2
O=C(CSc1nnc(NC(=O)C2CC(=O)N(c3ccc(F)cc3)C2)s1)NCc1ccco1 (stereo not given)	-14.0	1.3	-17.1	17.5	-17.5	54.0*
Cc1cccc(N2CCN(C(=O)CCC(=O)N3CC(C)Oc4ccc(C)cc43)CC2C)c1 (stereo not given)	1.5	11.3	8.0	20.5	3.2	-8.1
Cc1cc(S(=O)(=O)NCC2CCCO2)c(C)cc1Br (stereo not given)	-0.5	20.9	-20.9	13.3	15.7	-3.4
COc1ccc2cc(CCNC(=O)c3cc4ccccc4o3)c(=O)[nH]c2c1	12.5	-35.0	-19.7	21.4	-31.7	3.0
Cn1c(-c2cc(Br)ccc2O)n[nH]c1=S	1.0	0.3	-1.9	30.1	-9.3	67.4*
Cc1nn(-c2ccccc2)nc1C(=O)c1c(C)[nH]n(-c2ccccc2)c1=O	-4.4	7.6	10.9	10.7	-3.1	61.4*
CC(Oc1ccc(F)cc1)C(=O)Nc1cc(Cl)ccc1-n1cncn1 (stereo not given)	6.4	29.0	12.9	49.4	18.8	0.7
O=C(N/N=C/c1cc([N+](=O)[O-])ccc1O)c1ccncc1	-0.8	-6.9	-10.3	13.0	3.6	92.1*
COc1ccc(Br)cc1/C=C/C(=O)NCC(=O)O	-1.5	7.7	-28.1	15.6	-20.0	-1.9
CCOc1ccc(/C(O)=C2/C(=O)C(=O)N(c3ccccn3)C2c2ccc(Cl)cc2)c(C)c1 (stereo not given)	.	.	3.7	.	.	64.3*
N#Cc1nc(COc2ccc(Cl)cc2)oc1N1CCCCCC1	26.2	22.7	16.4	12.5	9.2	.
Cc1cc(N/N=C/c2cccc(Br)c2)nc2ccccc12	24.9	45.8	-10.2	24.6	11.6	90.8*
COc1cccc(CN2CC(C(=O)NCC3CCOCC3)CCC2=O)c1 (stereo not given)	-3.3	4.3	10.4	3.7	10.6	3.5
O=C(CSc1nnc(CNC(=O)c2ccc(F)cc2)o1)Nc1nccs1	3.4	0.7	-5.3	-1.4	3.1	-4.9
C[C@@H]1CN([C@@H](C)CO)C(=O)c2cccc(NC(=O)Nc3ccccc3)c2O[C@H]1CN(C)C(=O)Nc1cccc2ccccc12	6.5	14.7	15.7	23.6	14.8	.
CCN1C(=O)[C@H]2[C@@H](c3ccc(-c4cccc(Cl)c4)c(OC)c3)N[C@@](C)(C(=O)OC)[C@H]2C1=O	7.3	18.3	17.8	12.0	8.4	2.7
COc1ccc(NC(=O)NC2CCCc3ccccc32)cc1OC (stereo not given)	9.6	14.3	10.5	10.5	9.1	3.2
COCCCNCCCOc1ccc(Cl)cc1C(C)(C)C	13.7	6.4	-25.2	32.9	9.8	5.4
CCCn1c(NC(=O)c2ccccc2)nc2ccccc21	4.4	19.5	6.6	15.8	24.3	69.1*
Cc1cccc(NC2=NC(C)(C)N=C(N)N2)c1	0.0	-2.7	-5.2	1.7	0.2	111.0*
Cc1ccsc1C(=O)Nc1nnc(-c2ccco2)o1	-1.7	4.4	-17.1	3.1	1.2	83.1*
CN(CC(=O)Nc1ccc(F)cc1)C(=O)C1CCCC1	9.2	-5.4	20.9	0.4	0.8	.
SMILES	TIM10 inh	tim23-1 inh	PfHsp90 yeast 2	NALP3 yeast inh	tim10-1 inh	SKKanGAS inh
COc1c(O)ccc(/C=C(\C#N)c2nc3ccccc3[nH]2)c1[N+](=O)[O-]	11.8	16.6	-10.6	19.7	-4.5	54.6*
O=C(c1ccc(O)cc1)c1ccc(C(=O)c2ccc(O)cc2)cc1	9.2	-10.4	.	0.9	14.7	83.0*
COc1ccc(C)cc1NC(=O)NC1CCCc2ccccc21 (stereo not given)	7.8	-3.7	-4.1	14.5	-0.7	51.4*
CC(C)=CCc1c(-c2ccc(O)cc2O)oc2cc3c(c(O)c2c1=O)C=CC(C)(C)O3	17.3	34.8	.	18.1	2.5	106.6*
C=CCn1c(NC(=O)c2ccc(C)cc2)nc2ccccc21	-4.7	15.2	21.9	14.8	0.2	58.5*
Cc1cc(C)c2nc(NNC(=O)c3ccc(S(=O)(=O)N4CC(C)CC(C)C4)cc3)sc2c1 (stereo not given)	-9.4	24.6	43.4	-2.6	7.7	82.4*
CCn1cc(Br)c(C(=O)Nc2ccc(OC)cc2)n1	5.3	-7.3	-20.7	15.7	-3.7	3.5
CCCOC(=O)c1ccc(Oc2cn[nH]c2-c2ccc(OC)cc2O)cc1	31.9	-2.1	105.9*	20.4	-3.5	59.1*
C/C(N)=C(/C#N)C(=O)COC(=O)c1cc(-c2cccc3ccccc23)nc2ccccc12	24.4	23.3	-9.0	17.4	28.4	62.0*
Cc1[nH]c(C(=O)N/N=C/c2ccc(C(=O)O)cc2)c(C)c1C(=O)N/N=C/c1ccc(C(=O)O)cc1	11.4	17.9	-0.9	4.4	7.7	-3.7
COc1ccc(/C=C2\SC(N3CCCCC3)=NC2=O)cc1OC	28.1	19.1	6.4	25.4	19.0	0.5
COc1ccc(Nc2c(-c3ccc(C)cc3)nc3cnccn23)cc1	9.6	35.4	-19.6	7.5	13.7	0.9
Cc1ccc(-c2cc(C(=O)N3CCN(c4ccccc4O)CC3)c3ccccc3n2)cc1	11.5	2.1	-29.4	10.9	-4.1	53.6*
Cc1cc(/C=C2/SC(=O)NC2=O)c(C)n1-c1ccc(N2CCOCC2)cc1	8.3	4.2	-27.4	4.7	12.5	89.8*
CCCc1nnc(NC(=O)c2c(O)c3cccc4c3n(c2=O)CCC4)s1	4.1	-22.2	.	-4.0	-8.1	87.3*
CC(C)(C)C(=O)Nc1ccccc1C(=O)Nc1cccnc1	-15.6	2.3	2.9	14.9	10.2	-7.4
O=[N+]([O-])c1cc(Cl)c2cccnc2c1O	7.2	-38.1	-44.0	0.8	9.8	83.4*
CC(Oc1ccccc1)C(=O)N1CCC2(CC1)Oc1ccc(Cl)cc1C(=O)C21CC(c2ccccc2)=NO1 (stereo not given)	21.5	30.3	.	18.4	30.3	27.0
Cc1ccc(NS(=O)(=O)c2ccc(C3CCCCC3)cc2)cc1	11.3	12.9	-62.1	9.9	11.3	76.3*
C=C(C)COc1ccc(-c2[nH]ncc2Oc2ccc(OC)cc2)c(O)c1	28.5	43.5	?	13.4	-15.5	55.7*
Cc1c(C(=O)Nc2nc3ccccc3[nH]2)oc2ccc(Br)cc12	8.1	12.6	-34.2	-11.2	7.6	78.6*
COc1cc2oc3cc(C#Cc4ccc(N)cc4)ccc3c(=O)c2cc1OC	-0.4	-5.3	-3.2	9.1	-4.3	58.1*
Cc1cccc(CCNC(=O)C2CCCN(c3cnccn3)C2)c1 (stereo not given)	-6.1	-1.3	-3.8	9.7	19.4	-6.8
